# Sm TGR block = blocks Schistosoma mansoni thioredoxin glutathione reductase | purified TGR, DTNB reduction, TNB absorbance 405 nm | Potency, µM (series often up to 114 µM), for the others: top-dose activity change, negative = inhibition, actives largely listed as inhibitors | actives 3% (n = 360,000) | AID 485364; note: % is set by controls: 0 for no effect and ±100 for the full control effect; nearly all actives have a fitted effect of over 60% in size
#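 TGR 20 nM + NADPH 100 uM (dispensed conc.), cpd preinc 15 min RT; start with NADPH (500 uM addition) then DTNB (15 mM addition). Kinetic TNB absorbance, 405 nm filter. Four-parameter Hill fit across titration.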
# AMA1 RON2 block = AMA1-RON2 (P. falciparum) interaction inhibition | AlphaScreen AMA1-biotinylated RON2 peptide binding | Potency, µM (series often up to 58.2 µM), for the others: at the highest dose activity change, negative = inhibition, most hits filed as inhibitors | actives 0.2% (n = 360,000);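 note: 0% = vehicle wells and -100% = peptide control; nearly all actives have a fitted effect of over 45% in size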
#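 AMA1 (3D7) with his tag at 25 nM final met compounds first, then biotinylated RON2 peptide at 25 nM; detection used donor plus acceptor beads, 10 µg/mL apiece, read by AlphaScreen after 30 min at room temperature.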
# Pf growth 48h = inhibits P. falciparum growth in the first generation, 48 h | P. falciparum luciferase growth in erythrocytes, 48 h | Potency, µM (titrated, usually from 28.7 µM), without a hit: at the top dose activity change, negative = inhibition, most hits filed as inhibitors | actives 5.9% (n = 310,000); note: % is set by controls: 0 for no effect and ±100 for the full control effect
#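 Luminescence readout; reporter = integrated firefly luciferase in P. falciparum. RBC culture at 2% hematocrit, 0.1% parasitemia final, 37 C/5% CO2; decreased signal taken as growth inhibition.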
# NS1 function inh = blocks influenza NS1 protein function; Potency, µM (highest dose often 46.1 µM), for the others: at the highest dose activity, positive = more growth; actives 0.4% (n = 270,000); calls by dose curve; note: actives are rising curves; nearly all actives have a fitted effect of over 50% in size
#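 In this qHTS, NS1 from influenza A is expressed in budding yeast, where it slows growth. Cells are switched from glucose to 2% galactose medium (pH 6.0, -URA), treated with compound, and growth recovery is read at OD600.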
# Pf growth 96h = P. falciparum growth inhibition at 96 hour, primary screen for plastid delayed-death inhibitors; actives 6.9% (n = 320,000); AID 504834; Potency, µM (highest dose often 28.7 µM), inactives show top-dose activity change, negative = inhibition, hits mostly inhibitors; P. falciparum luciferase reporter growth, 96 h; note: % is set by controls: 0 for no effect and ±100 for the full control effect
#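 Erythrocytes infected with luciferase-expressing P. falciparum were dispensed at 2% hematocrit and 0.05% parasitemia (final), then incubated with compounds 96 hours at 37 C in 5% CO2. Luminescence after detection reagent addition reported growth.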
# * marks the source's active call; other numbers are inactive results; ? = inconclusive; nt = no result given; [ ] = remark or other dose. An excerpt weighted towards active compounds, which were near 11% of everything screened. Unless noted, calls come from the whole dose curve; as a rule, active = well fitted curve in the direction sought with a large enough effect; inconclusive = small, poorly fitted or top-dose-only effect, or another doubt; inactive = no such curve, though single readings can be large; an effect the other way counts as inactive or inconclusive. Potency is the fitted concentration of half-maximal effect.
SMILES,Sm TGR block,AMA1 RON2 block,Pf growth 48h,NS1 function inh,Pf growth 96h
O=c1cc(/C=C/c2cccs2)[nH]c2ccccc12,-13%,-7%,9.3µM*,-8%,nt
O=C(CSc1nnc(CN2CCOCC2)n1-c1ccccc1)N1CCc2ccccc21,-3%,6%,3%,-11%,13µM*
CC(C)(C)c1cc[n+](C2=C([O-])c3ccccc3C(=O)/C2=N\S(=O)(=O)c2cccs2)cc1,-28%,-10%,1.3µM*,-6%,2.1µM*
COC(=O)C1=C(C)N(c2ccc(F)c(Cl)c2)C(=O)C1,25µM*,-2%,?,9%,5%
O=C1CN(/N=C/c2ccc([N+](=O)[O-])o2)C(=O)N1,?,-11%,13µM*,-1%,4.1µM*
Cc1cc(NC(=O)CCC(=O)N(c2ccccc2)C(C(=O)NC2CCCC2)c2cccs2)no1 (centres undefined),42%,-17%,?,-10%,nt
CCOCc1nc(N)nc(N)c1-c1cccc(Cl)c1,nt,14%,nt,nt,nt
CCOc1ccc(N=C2NN=C(c3cc(C)n(CC4CCCO4)c3C)CS2)cc1 (centres undefined),-13%,8%,?,14%,2.1µM*
CCOC(=O)c1c(C)[nH]c(C)c1C(=O)COC(=O)CSc1ccc(C)cc1,nt,-5%,nt,nt,nt
COC(=O)CN(C)C1CC(=O)N(c2ccc(Cl)cc2)C1=O (centres undefined),6.3µM*,82%,6%,-48%,0%
CCNc1nc2cccnc2s1,3%,-1%,36%,5%,41%
O=c1cc(CN2CCN(c3ccccc3F)CC2)c2cc(O)c(-c3ccccc3)cc2o1,-7%,2%,2.6µM*,13%,2.3µM*
CCc1cccc(C)c1NC(=O)Cn1c(=O)n(-c2ccc(C)cc2)c(=O)c2c1cnn2C,-5%,nt,nt,nt,nt
CC[C@@H](C)[C@H](NC(=O)OC(C)(C)C)c1nnc(S(=O)(=O)Cc2cc(C)ccc2C)o1,2.8µM*,22%,3%,-185%,3%
COc1ccccc1S(=O)(=O)Cc1ccc(C(=O)NCc2cccs2)o1,?,-4%,0.83µM*,-8%,nt
CCOC(=O)c1cc(-c2ccccc2)sc1NC(=O)C(C)Sc1nnc(C)s1 (centres undefined),5%,-9%,13µM*,?,?
CC(C)=CCOc1ccc2c(C)c(CC(=O)N3C[C@H]4C[C@@H](C3)c3cccc(=O)n3C4)c(=O)oc2c1C,-17%,5%,?,17%,9.3µM*
O=C(/C=C/c1ccc([N+](=O)[O-])cc1)c1cccnc1,16µM*,-15%,-1%,-23%,-26%
COc1ccc(Cl)cc1NC(=O)CNc1ccccc1CN(C)C1CCCCC1,1%,-27%,?,nt,?
Cc1ccc([C@H]2C[C@@H](O)[C@H](n3cc(COC(=O)c4ccccc4)nn3)CN2C(=O)c2cccs2)cc1,nt,0%,nt,nt,nt
CCn1cc(C(=O)NCc2ccco2)c(=O)c2cc(S(=O)(=O)N3CCCCCC3)ccc21,?,67%,?,10%,26%
CCOC(=O)C1=C(C)NC(SC)=C(C#N)C1CC(C)C (centres undefined),2%,-5%,1.7µM*,4%,?
C/C(=N\NC(=O)COc1ccccc1-c1ccccc1)c1cccnc1,-10%,53%,?,nt,-16%
COc1cc(/C=C2/C(=O)N(c3ccc(C(=O)O)cc3)N=C2C)cc(OC)c1O,10µM*,-3%,35%,8%,41%
Cc1cc(Br)c(OCc2ccc(C(=O)N/N=C/c3ccc[nH]3)cc2)c(Br)c1,?,61%,2.6µM*,nt,10µM*
SMILES,Sm TGR block,AMA1 RON2 block,Pf growth 48h,NS1 function inh,Pf growth 96h
Brc1ccc(CN2C3=NCCCN3c3ccccc32)cc1,-1%,-11%,12µM*,-7%,131%
CSc1ncc(CN2CCCC(C(=O)c3ccccc3SC)C2)cn1 (centres undefined),-2%,-1%,-4%,2%,-2%
CN(C(=S)Nc1ccc(Oc2ccccc2)cc1)c1ccc(O)cc1,40µM*,-8%,-10%,19%,-16%
CN(C)c1ccc(NC(=O)c2cn(-c3ccccc3)nc2-c2cccs2)cc1,-16%,?,nt,8%,-19%
CCCSCCCNC(=O)CN1C(=O)COc2ccc(S(=O)(=O)N3CCCCCC3)cc21,0%,nt,nt,nt,nt
COc1ccccc1-n1c(SCC(=O)Nc2ccc(NC(C)=O)cc2)nc2c([nH]c3ccccc32)c1=O,2%,-16%,-54%,?,13µM*
O=[N+]([O-])/C(Cl)=C1\NCCN1Cc1ccc(Cl)nc1,0%,-7%,32%,4%,40%
CSCCC1Nc2ccc(S(=O)(=O)N3CCOCC3)cc2NC1=O (centres undefined),50µM*,6%,-24%,nt,10µM*

# Screens as filed in PubChem.
